Eight molecules from PubChem BioAssay (NCATS) can be followed below.

SMILES strings stand for the structures. Records with an inconclusive call do not appear. Active and inactive are the calls of the source. Unless noted, calls follow the shape of the dose curve; as a rule, active = well fitted curve in either direction with a large enough effect (not every such curve was filed as active); inconclusive = small, poorly fitted or top-dose-only effect, or another doubt; inactive = flat fitted curve, though single readings scatter.

The target of assay [1] is Lysosomal acid glucosylceramidase (Homo sapiens) (UniProt P04062). Briefly: Glucocerebrosidase-p2 (AID 348; in the data active = potency below about 10 µM; also: potency is read from the fitted curve at half-maximal effect). To be noted: purified GBA, blue fluorogenic substrate, 40 min. Summed up: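 Normal human glucocerebrosidase (0.2 nM) with blue fluorogenic substrate (80 uM final) in citrate/phosphate pH 5.9 with 10mM sodium taurocholate, 0.01% tween-20; 40 min RT, NaOH/glycine stop; fluorescence Ex 365/Em 440; AC50 from a titration from 0.6 nM upwards.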

A short description of assay [2]: AP1 Signaling Pathway (AID 357). Also: % is scaled to controls: 0 for no effect and ±100 for the full control effect. To be noted: ME-180 AP-1-bla reporter, EGF-induced, beta-lactamase ratio, 5 h; at 7.69 µM (top of the series) unless noted. Summed up: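 Cells are seeded overnight, exposed to compound titrations and an EC50 level of EGF for 5 hours at 37 °C, then loaded with CCF4 dye for 2.5 hours. Beta-lactamase activity under the AP-1 element is read as a blue/green ratio.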

Assay [3] deals with Cytochrome P450 1A2 (Homo sapiens) (UniProt P05177). Briefly: p450-cyp1a2 (AID 410; calls by dose curve; also: potency is read from the fitted curve at half-maximal effect;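 as to activity change, negative = inhibition: -100% = full effect of reference inhibitor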). Summed up: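 20nM CYP1A2, 100uM Luciferin-ME (=Km), 100mM KPO4; cpd 10 min RT; +NADPH regen, 60 min RT; stop/detect 20 min; luminescence. Normalized to furafylline 57 uM = full inhibition.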
The nature of assay [4]: NFAT Signaling Pathway (AID 444).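 Also: carbachol stimulus at about its EC50 of 1 µM final; % is scaled to controls: 0 for no effect and ±100 for the full control effect.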 To be noted: Jurkat NFAT-bla M1, carbachol, beta-lactamase ratio, 5 h; at 7.69 µM (top of the series) unless noted. In short, it runs like this: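 Read-out: CCF4 FRET ratio (460 nm/530 nm) after 1 h RT dye loading, used for %activity and AC50 from titration series. Cells: Jurkat NFAT-β-lactamase/M1 line, treated with compound plus 1 uM carbachol for 5 h, 37 °C.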

A short description of assay [5]: Stat Signaling Pathway (AID 446).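 Also: ME-180 cervical cancer cells given 40 pM IL-6 alongside compound; SIE-controlled beta-lactamase reporter measured as 460/530 nm FRET emission ratio; % is scaled to controls: 0 for no effect and ±100 for the full control effect.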 Conditions: ME-180 (cervical carcinoma) SIE beta-lactamase reporter, IL-6 stimulated, 5 h; at 7.69 µM (top of the series) unless noted. Summed up: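 Emission at 460 and 530 nm (excitation 405 nm) reports SIE-controlled beta-lactamase in ME-180 cells. Cells received compound with 40 pM IL-6 for 5 hrs at 37 C; data scaled between 300 pM IL-6 and 125 nM JAK-inhibitor controls.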

For assay [6], the target named is Glucocorticoid receptor (Homo sapiens) (UniProt P04150). In words: GR-GFP Redistribution (AID 450;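 active = compounds whose dose series gives a full or clear partial fitted curve of increased nuclear translocation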; also: potency is read from the fitted curve at half-maximal effect). To be noted: U2OS GR-GFP nuclear translocation, laser cytometry, 2 h.
The target is the same in assay [7]. In words: GR-EFC Redistribution (AID 451; calls by dose curve; also: potency is read from the fitted curve at half-maximal effect). To be noted: CHO-K1 GR-EFC translocation, beta-gal luminescence, 2 h. In short, it runs like this: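 Translocation of GR-ED fusion to nuclear EA restores b-gal, read by luminescence after 1 h room-temperature detection. Engineered CHO-K1 biosensor cells, 1,000/well, exposed 2 h at 37 C to titrations up to 46 uM final.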

In assay [8] the target is Mitogen-activated protein kinase 10 (Mus musculus) (UniProt Q61831). Briefly: JNK3 AlphaScreen Assay (AID 530).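 Also: kinase came from lysate of stimulated human HepG2 cells; signal reports phosphorylation of biotinylated GST-cJun 1-79 at Ser73 with 10 µM ATP; % is scaled to controls: 0 for no effect and ±100 for the full control effect.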 In short, it runs like this: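 Kinase buffer: 20 mM Tris-HCl pH 7.6, 10 mM MgCl2, 1 mM DTT, 0.1 mM Na3VO4, 0.01% Tween-20; ATP 10 uM. Substrate biotin-GST-cJun(1-79), enzyme from activated HepG2 lysates. Detection by Ser73 phospho-antibody AlphaScreen.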
The target of assay [9] is 3',5'-cyclic-AMP phosphodiesterase 4B (Homo sapiens) (UniProt Q07343). In words: qHTS Assay for Inhibitors of PDE-IV (AID 607; active = well fitted activation curve with a large enough effect in the main read-out, with a control signal flat, not every such curve was filed as active; also: % of control where 0% means no effect). In short, it runs like this:
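The readout is membrane depolarisation from a cAMP-sensing CNG channel, detected with a potential dye at ex 535/em 590. Cells were HEK293-derived (endogenous PDE-IV) at 1000 cells/well, titrated up to 22.9 uM final.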

Assay [10] is described as follows: qHTS Assay for Lipid Storage Modulators (AID 1519; calls by dose curve). To be noted: Drosophila S3 cells, BODIPY lipid droplet/cell ratio, laser cytometry, cells loaded with oleic acid; for activity change, negative = inhibition: at 57.5 µM (top of the series). In short, it runs like this: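 Cells seeded at 5,000 per well were treated with compounds over a concentration series and loaded with oleic acid (400 uM, as added). Lipid droplet fluorescence (488 nm excitation, 500-530 nm channel) was read by laser-scanning cytometry and normalized to 20 uM Triacsin C.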

Assay [11] can be described thus: Confirmation and Secondary Assay for Modulators of Hemoglobin Beta Chain Splicing at IVS2 654 locus (AID 910; active = well fitted curve in the direction sought with a large enough effect; an effect the other way counts as inactive or inconclusive;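 also: HeLa cells stably carrying EGFP split by mutant beta-globin IVS2-654 intron; per-well total GFP intensity by laser scanning cytometry after 2-day treatment; % of control where 0% means no effect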). Summed up:
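Readout: per-well total peak green fluorescence (488 nm ex, 500–520 nm em) from objects 5–250 µm, reflecting correct splicing of an EGFP-654 reporter. Compounds were applied for 2 days at 37 °C to overnight-plated HeLa EGFP-654 cells; controls were DMSO and 500 nM IVS2-654 PNA.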

Assay [12] in a line: Confirmation and Secondary Assay for Modulators of Hemoglobin Beta Chain Splicing at IVS2 705 locus (AID 930; active = well fitted curve in the direction sought with a large enough effect; an effect the other way counts as inactive or inconclusive;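 also: HeLa cells stably expressing the EGFP-705 splicing reporter; % of control where 0% means no effect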). Summed up: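 Fluorescence gain (488 nm laser, 500-520 nm PMT) reflects restored correct splicing of a mutant IVS2-705 intron inside EGFP in stably transfected HeLa cells after 2-day compound treatment.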
Assay [13] concerns the target Ubiquitin carboxyl-terminal hydrolase 1 (Homo sapiens) (UniProt O94782). In words: Inhibitors of USP1/UAF1: Pilot qHTS (AID 504865; active = well fitted curve in the direction sought with a large enough effect; an effect the other way counts as inactive or inconclusive; also: nearly all actives have a fitted effect of over 35% in size; also: potency is read from the fitted curve at half-maximal effect). Summed up:
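Kinetic fluorescence assay: 1nM USP1/UAF1, 15 min compound preincubation, then 150nM Ub-Rho; 480/540 nm.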
(In general: qHTS replaces the single test concentration by a dilution series.)

Assay [14] has as its target Cytochrome P450 3A4 (Homo sapiens) (UniProt P08684). Briefly: qHTS Assay for Inhibitors and Substrates of Cytochrome P450 3A4 (AID 884; active = well fitted curve in the direction sought with a large enough effect; an effect the other way counts as inactive or inconclusive; also: potency is read from the fitted curve at half-maximal effect; nearly all actives have a fitted effect of over 50% in size). In short, it runs like this:
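Luminescent readout of luciferin produced by CYP3A4 (20 nM) dealkylation of Luciferin-PPXE, 25 uM (its KM). NADPH-driven reaction ran 60 min at RT after 10 min compound preincubation; data scaled to 57 uM ketoconazole as 100% inhibition.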

Assay [15] has the same target. Briefly: qHTS Assay for Activators of Cytochrome P450 3A4 (AID 885; active = well fitted curve in the direction sought with a large enough effect; an effect the other way counts as inactive or inconclusive; also: nearly all actives have a fitted effect of over 65% in size). In short, it runs like this:
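Activators are scored by enhanced luminescence from CYP3A4 conversion of luciferin-PPXE (25uM, equal to KM) to luciferin, after 60 min at RT with an NADPH-regenerating system.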

Assay [16] deals with Dual specificity protein kinase CLK4 (Homo sapiens) (UniProt Q9HAZ1). Briefly: qHTS Assay for Inhibitors of CDC-like Kinase 4 (ADP-FP Assay) (AID 1795; active = well fitted curve in the direction sought with a large enough effect; an effect the other way counts as inactive or inconclusive;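 also: recombinant human CLK4 phosphorylating RS repeat peptide at 1 µM ATP; % is scaled to controls: 0 for no effect and ±100 for the full control effect; nearly all actives have a fitted effect of over 60% in size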). Summed up: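 Inhibition of ADP formation by 6.25 nM Clk4 is measured using 1 uM ATP and 100 uM RS repeat peptide over one hour. Produced ADP displaces a fluorescent tracer from antibody, lowering polarization.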
Assay [17] is described as follows: Primary qHTS for small molecule stabilizers of the endoplasmic reticulum resident proteome: Secreted ER Calcium Modulated Protein (SERCaMP) assay (AID 1508630; active = well fitted curve in the direction sought with a large enough effect; an effect the other way counts as inactive or inconclusive; also: % is scaled to controls: 0 for no effect and ±100 for the full control effect). In short, it runs like this: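 The SH-SY5Y reporter protocol was run at 3 concentrations up to 38.3 uM (primary) or 11 concentrations (follow-up): 16 h compound, 100 nM thapsigargin for 4 h, then extracellular luciferase luminescence.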

The target of assay [18] is Dual specificity protein kinase CLK4 (Homo sapiens) (UniProt Q9HAZ1). Briefly: qHTS Assay for Inhibitors of CDC-like Kinase 4 (Kinase-Glo Assay) (AID 1770; active = well fitted curve in the direction sought with a large enough effect; an effect the other way counts as inactive or inconclusive; also: % is scaled to controls: 0 for no effect and ±100 for the full control effect; nearly all actives have a fitted effect of over 65% in size). Summed up:
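Inhibition was judged from remaining ATP, measured by Ultra-Glo luciferase bioluminescence after Clk4 (25 nM) had acted on RS peptide at 1 uM ATP for 4.5 hours, room temperature.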

[19] abbreviates: measured here: cell count channel max response.
The mark [20] stands for this setting: measured here: lipid channel max response.

Sequence of Ubiquitin carboxyl-terminal hydrolase 1 (Homo sapiens) (O94782 whole entry, looked up): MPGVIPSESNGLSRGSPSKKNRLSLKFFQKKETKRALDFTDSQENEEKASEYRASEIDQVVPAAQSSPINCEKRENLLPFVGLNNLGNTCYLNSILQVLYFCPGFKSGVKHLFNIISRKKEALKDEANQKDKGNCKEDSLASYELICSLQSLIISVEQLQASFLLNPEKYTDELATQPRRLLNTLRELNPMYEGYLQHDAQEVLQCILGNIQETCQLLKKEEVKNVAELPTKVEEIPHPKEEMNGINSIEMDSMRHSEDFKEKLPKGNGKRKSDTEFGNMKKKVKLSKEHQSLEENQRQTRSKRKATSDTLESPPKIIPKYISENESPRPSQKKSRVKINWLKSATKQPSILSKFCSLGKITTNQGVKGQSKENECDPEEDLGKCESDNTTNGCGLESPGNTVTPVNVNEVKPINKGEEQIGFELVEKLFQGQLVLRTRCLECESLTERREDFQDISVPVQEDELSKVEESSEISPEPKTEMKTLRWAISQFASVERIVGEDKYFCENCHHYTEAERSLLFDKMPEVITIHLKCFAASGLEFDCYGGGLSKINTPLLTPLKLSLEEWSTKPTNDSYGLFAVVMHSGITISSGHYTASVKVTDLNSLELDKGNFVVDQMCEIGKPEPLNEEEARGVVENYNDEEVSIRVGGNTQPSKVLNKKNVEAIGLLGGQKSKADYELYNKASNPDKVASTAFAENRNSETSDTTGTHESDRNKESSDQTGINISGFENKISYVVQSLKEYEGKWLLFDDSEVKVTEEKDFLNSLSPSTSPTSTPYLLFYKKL
Sequence of Cytochrome P450 3A4 (Homo sapiens) (P08684 whole entry, looked up): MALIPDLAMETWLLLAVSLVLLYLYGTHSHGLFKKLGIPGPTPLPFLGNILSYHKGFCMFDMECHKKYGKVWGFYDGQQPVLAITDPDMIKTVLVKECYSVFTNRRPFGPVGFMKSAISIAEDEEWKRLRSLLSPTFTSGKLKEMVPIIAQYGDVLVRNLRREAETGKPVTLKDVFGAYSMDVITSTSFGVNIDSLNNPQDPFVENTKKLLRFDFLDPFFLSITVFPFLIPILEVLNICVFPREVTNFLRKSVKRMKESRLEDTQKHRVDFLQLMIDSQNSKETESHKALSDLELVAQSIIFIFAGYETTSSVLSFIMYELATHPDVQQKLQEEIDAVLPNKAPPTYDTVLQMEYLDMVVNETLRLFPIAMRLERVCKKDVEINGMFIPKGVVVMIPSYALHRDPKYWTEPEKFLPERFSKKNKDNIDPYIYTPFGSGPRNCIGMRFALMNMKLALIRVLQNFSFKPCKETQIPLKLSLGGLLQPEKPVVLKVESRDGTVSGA
Sequence of Cytochrome P450 1A2 (Homo sapiens) (P05177 whole entry, looked up): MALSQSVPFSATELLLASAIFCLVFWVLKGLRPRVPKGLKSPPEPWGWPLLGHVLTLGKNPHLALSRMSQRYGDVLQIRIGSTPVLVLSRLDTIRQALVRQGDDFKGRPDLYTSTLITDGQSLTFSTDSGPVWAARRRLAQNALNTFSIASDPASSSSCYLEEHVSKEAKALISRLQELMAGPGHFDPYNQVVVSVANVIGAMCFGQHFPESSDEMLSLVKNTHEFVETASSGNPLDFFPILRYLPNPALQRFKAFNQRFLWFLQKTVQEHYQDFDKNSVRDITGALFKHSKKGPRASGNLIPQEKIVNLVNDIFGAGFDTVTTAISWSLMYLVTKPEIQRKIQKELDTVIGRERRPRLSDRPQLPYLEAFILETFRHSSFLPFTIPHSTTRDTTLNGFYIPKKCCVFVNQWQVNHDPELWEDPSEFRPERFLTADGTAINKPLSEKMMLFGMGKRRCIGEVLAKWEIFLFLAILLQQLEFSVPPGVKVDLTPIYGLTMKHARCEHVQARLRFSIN
Sequence of 3',5'-cyclic-AMP phosphodiesterase 4B (Homo sapiens) (Q07343 whole entry, looked up): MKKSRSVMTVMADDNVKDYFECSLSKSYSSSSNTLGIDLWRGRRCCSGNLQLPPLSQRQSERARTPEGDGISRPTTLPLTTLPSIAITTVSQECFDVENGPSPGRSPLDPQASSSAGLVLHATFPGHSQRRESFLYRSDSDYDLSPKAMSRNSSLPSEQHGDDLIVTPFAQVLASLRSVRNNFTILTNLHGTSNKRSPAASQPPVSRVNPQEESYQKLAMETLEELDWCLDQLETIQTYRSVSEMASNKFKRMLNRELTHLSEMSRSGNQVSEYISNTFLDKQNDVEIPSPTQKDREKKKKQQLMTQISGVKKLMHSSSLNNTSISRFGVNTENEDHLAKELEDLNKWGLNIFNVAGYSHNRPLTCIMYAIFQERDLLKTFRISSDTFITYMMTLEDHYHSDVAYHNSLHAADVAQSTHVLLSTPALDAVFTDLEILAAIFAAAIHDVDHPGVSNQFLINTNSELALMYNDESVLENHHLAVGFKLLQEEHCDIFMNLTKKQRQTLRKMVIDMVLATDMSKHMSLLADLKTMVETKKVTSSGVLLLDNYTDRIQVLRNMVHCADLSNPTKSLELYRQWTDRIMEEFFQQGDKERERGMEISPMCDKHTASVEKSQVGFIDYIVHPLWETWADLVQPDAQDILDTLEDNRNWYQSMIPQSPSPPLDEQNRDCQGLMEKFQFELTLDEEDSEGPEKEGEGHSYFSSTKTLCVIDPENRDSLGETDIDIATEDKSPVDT
Sequence of Lysosomal acid glucosylceramidase (Homo sapiens) (P04062 whole entry, looked up): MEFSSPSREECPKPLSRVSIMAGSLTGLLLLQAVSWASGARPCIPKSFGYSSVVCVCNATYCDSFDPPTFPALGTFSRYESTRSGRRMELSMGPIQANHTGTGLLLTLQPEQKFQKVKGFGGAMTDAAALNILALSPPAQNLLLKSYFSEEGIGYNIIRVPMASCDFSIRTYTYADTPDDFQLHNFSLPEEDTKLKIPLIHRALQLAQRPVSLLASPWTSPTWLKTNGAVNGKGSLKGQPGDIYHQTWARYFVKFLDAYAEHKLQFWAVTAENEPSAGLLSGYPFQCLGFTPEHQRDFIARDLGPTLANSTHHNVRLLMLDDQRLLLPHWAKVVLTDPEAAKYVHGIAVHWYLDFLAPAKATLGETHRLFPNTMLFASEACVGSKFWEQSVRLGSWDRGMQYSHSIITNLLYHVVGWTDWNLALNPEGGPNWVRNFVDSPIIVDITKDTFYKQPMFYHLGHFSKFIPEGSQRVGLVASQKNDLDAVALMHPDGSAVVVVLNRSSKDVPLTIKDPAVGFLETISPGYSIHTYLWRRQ
Sequence of Glucocorticoid receptor (Homo sapiens) (P04150 whole entry, looked up, the tested form may be a part): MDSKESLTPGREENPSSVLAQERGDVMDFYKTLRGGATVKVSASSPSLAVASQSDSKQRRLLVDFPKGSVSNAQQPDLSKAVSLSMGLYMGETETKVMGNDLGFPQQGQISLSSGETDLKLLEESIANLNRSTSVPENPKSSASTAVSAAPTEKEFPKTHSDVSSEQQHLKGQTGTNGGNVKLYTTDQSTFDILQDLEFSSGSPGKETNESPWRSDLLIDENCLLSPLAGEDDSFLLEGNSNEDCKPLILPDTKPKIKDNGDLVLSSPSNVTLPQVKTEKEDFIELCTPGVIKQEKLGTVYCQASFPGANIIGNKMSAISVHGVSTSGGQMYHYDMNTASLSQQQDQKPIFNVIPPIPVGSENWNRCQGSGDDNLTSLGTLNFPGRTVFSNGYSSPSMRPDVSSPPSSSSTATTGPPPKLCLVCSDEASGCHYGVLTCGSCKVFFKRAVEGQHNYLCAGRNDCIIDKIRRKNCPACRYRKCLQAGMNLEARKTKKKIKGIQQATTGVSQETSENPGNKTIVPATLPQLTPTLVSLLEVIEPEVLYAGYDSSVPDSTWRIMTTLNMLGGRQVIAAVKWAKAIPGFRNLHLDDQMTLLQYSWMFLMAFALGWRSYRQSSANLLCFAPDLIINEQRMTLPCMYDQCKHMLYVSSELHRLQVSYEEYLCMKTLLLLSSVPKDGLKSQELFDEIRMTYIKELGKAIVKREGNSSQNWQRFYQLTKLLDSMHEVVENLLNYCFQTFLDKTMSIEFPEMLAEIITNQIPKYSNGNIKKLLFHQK
Sequence of Dual specificity protein kinase CLK4 (Homo sapiens) (Q9HAZ1 whole entry, looked up): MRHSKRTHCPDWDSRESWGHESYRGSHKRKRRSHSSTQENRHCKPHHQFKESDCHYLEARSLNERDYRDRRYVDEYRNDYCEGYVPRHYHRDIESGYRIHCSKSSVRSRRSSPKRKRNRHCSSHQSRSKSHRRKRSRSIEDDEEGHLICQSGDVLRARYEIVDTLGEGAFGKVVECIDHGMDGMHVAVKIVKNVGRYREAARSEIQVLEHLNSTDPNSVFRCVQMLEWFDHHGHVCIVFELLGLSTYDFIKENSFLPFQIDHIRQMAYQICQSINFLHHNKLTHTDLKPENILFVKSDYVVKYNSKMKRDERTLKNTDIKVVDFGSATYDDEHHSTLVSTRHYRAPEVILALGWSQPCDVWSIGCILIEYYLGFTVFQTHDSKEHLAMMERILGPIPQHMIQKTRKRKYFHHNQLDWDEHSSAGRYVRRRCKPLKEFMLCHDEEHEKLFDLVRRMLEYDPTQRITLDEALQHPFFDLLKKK

Take `Cn1c(=O)cnc2cnc(Oc3ccccc3)nc21`: the Potency in [1] is > 11.4 µM (inactive); in assay [3], 10 µM (active); in assay [6] it was > 9.22 µM (inactive); in assay [7], > 46 µM (inactive). The activity change, negative = inhibition in assay [2] is 5.77% (inactive); in assay [4], 4.94% (inactive); in [10], 3.92% (inactive). In addition, in [5], the activity, negative = inhibition is -3.04% (inactive). For the same molecule, the result in assay [8] was inactive. Besides, the Potency entry in assay [9] was “inactive”. Besides, the max response was 18.8% in assay [10] (setting [19]) and 25.3% in assay [10] (setting [20]).
For `CN1CCN(c2cc(-c3ccc(N(C)C)cc3)ncn2)CC1`, the Potency is > 11.4 µM (inactive) in assay [1], 2.51 µM (active) in [3], > 46 µM (inactive) in assay [6] and > 46 µM (inactive) in assay [7]. Moreover, the figures for the activity change, negative = inhibition in assay [2], in [4] and in assay [10] were -7.42% (inactive), -7.21% (inactive) and 8.21% (inactive), respectively. In assay [5], the activity, negative = inhibition was 2.2% (inactive). In addition, the molecule was classed as inactive in assay [8], in assay [11] and in assay [12]. Also, the Potency result in assay [9] and in assay [13] was “inactive” throughout. Further, the figures for the max response in assay [10] (setting [19]) and in assay [10] (setting [20]) were 7.68% and 16.4%, respectively.
On to `COc1ccc2c(c1)c(CC(=O)O)c(C)n2Cc1ccc(F)cc1`, for which the activity change, negative = inhibition in assay [2] was 1.56% [at 38 µM] (inactive); in assay [4], 6.06% [at 38 µM] (inactive). Also, the activity, negative = inhibition in assay [5] was 11.9% [at 38 µM] (inactive). For the same molecule, the Potency in assay [6] and in [7] was > 46 µM (inactive) in each case. Moreover, the molecule was called inactive in [8]. Besides, the Potency entry in assay [9] is “inactive”.
With `CCCn1c(-c2ccc(F)cc2)nc2c(NCCCCN(CC)CC)nc(C)nc21`, the result in [8] was inactive. In addition, the Potency in assay [14] was 10 µM (active). Besides, the Potency entry in [15] was “inactive”.
As to `Cc1ccccc1-c1nc(NCc2cccs2)c2ccccc2n1`, the activity change, negative = inhibition in [4] is -9.98% (inactive); in [10], 5.52% (inactive). The activity, negative = inhibition in [5] was -16.7% (inactive). Moreover, the Potency in assay [6] was > 46 µM (inactive); in assay [7], > 46 µM (inactive); in [13], 14.1 µM (active). For the same molecule, in assay [8], the molecule was classed as inactive. For the same molecule, the max response is -1.85% in assay [10] (setting [19]) and 1.44% in assay [10] (setting [20]). Further, in assay [16], the Potency result is “inactive”.
In the case of `CN(C)c1ccnc(-c2cccc(NS(C)(=O)=O)c2)n1`, the Potency in assay [1] is > 11.4 µM (inactive); in assay [3] it was 1.58 µM (active); in assay [6], > 46 µM (inactive); in assay [7], > 46 µM (inactive). For the same molecule, the activity change, negative = inhibition is -6.35% (inactive) in assay [2] and 0.933% (inactive) in assay [4]. The outcome in assay [8], in [11] and in assay [12] was inactive. Moreover, the Potency entry in assay [9], in assay [15], in [13] and in assay [17] was “inactive” in each case.
`O=C(c1csnn1)N1CCC2(CC1)CCN(c1ncccn1)CC2`: the Potency in [1] was > 11.4 µM (inactive); in [7], > 46 µM (inactive). Besides, the activity change, negative = inhibition was -14.3% (inactive) in assay [2], 1.39% (inactive) in assay [4] and 4.97% (inactive) in [10]. For the same molecule, the Potency result in assay [3] and in assay [9] was “inactive” throughout. For the same molecule, the molecule was classed as inactive in [8]. Besides, the max response in assay [10] (setting [19]) is -0.155%; in assay [10] (setting [20]) it was 6.88%.
Turning to `Cc1ccccc1-c1cc(NCc2ccccc2)ncn1`, the Potency in assay [1] was > 11.4 µM (inactive); in assay [3], 3.98 µM (active); in [6], > 46 µM (inactive); in assay [7], > 46 µM (inactive); in assay [13], 20 µM (active). Further, the figures for the activity change, negative = inhibition in [2], in [4] and in [10] were 19.4% (inactive), -13.3% (inactive) and 4.42% (inactive), respectively. The call in assay [8] was inactive. For the same molecule, the max response in assay [10] (setting [19]) is 24.9%; in [10] (setting [20]), 28.2%. The Potency result in assay [18] and in [16] was “inactive” in each case.
